In PubChem BioAssay AID686978 (National Center for Advancing Translational Sciences (NCATS), 2013):
Hit rate of the full screen: of about 420,000 compounds, about 64,000 (15%) were called active. Another 27% or so got no clear call; they are omitted. Calls follow the shape of the dose curve; as a rule, active = well fitted inhibition curve with a large enough effect; inconclusive = small, poorly fitted or top-dose-only effect; inactive = flat fitted curve, though single readings scatter. Not all results are given here. A call without a number means that no potency is given here.

Experiment: qHTS for Inhibitors of human tyrosyl-DNA phosphodiesterase 1 (TDP1): qHTS in cells in absence of CPT; also: nearly all actives have a fitted effect of over 55% in size
Conditions: DT40 Tdp1-/- hTDP1 cells, no CPT, ATP luminescence, 48 h; activity change, negative = growth inhibition: at 46.2 µM (top of the series)
Outline: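 A cellular qHTS used chicken DT40 cells lacking endogenous Tdp1 but carrying stably transfected human TDP1. Compounds were applied without camptothecin, and cell growth kinetics were judged by ATP-dependent luminescence after ≥48 hr.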
Potency is read from the fitted curve at half-maximal effect.

Compound	Potency
N#Cc1cnn2cc(CCN3CCOCC3)c(-c3ccc(F)cc3)nc12	inactive
CCOC(=O)[C@H](CCc1ccccc1)N[C@@H](C)C(=O)N1CC2(C[C@H]1C(=O)O)SCCS2	inactive
COc1ccc(C(=O)N/N=C(\C)CC(=O)Nc2ccc(Cl)cn2)cc1	inactive
CCOc1cc(/C=C2\C(=N)N3N=C(C)SC3=NC2=O)ccc1OCCOc1ccccc1	inactive
CCC(C)CN1CCC(CO)(Cc2ccccc2Cl)CC1 (stereo not given)	inactive
O=S(=O)(c1cccs1)N1CCN(Cc2ccccc2)CC1	inactive
Cc1ccc(NNC(=O)C2CCC2)cc1C	inactive
CCNc1nc(Oc2ccc(C(=O)OC)cc2)nc(N2CCOCC2)n1	inactive
NS(=O)(=O)c1ccc(CCNS(=O)(=O)c2cccc3cccnc23)cc1	inactive
N#Cc1c(NC(=O)c2ccc(N3CCOCC3)c([N+](=O)[O-])c2)sc2c1CCCC2	6.51 µM (active)
CC1(C)CC(=O)C(N=Nc2c(F)cccc2F)=C(O)C1	inactive
Cc1cc(NC(=O)CSc2ncc(C(=O)Nc3ccc(Cl)cc3)c(=O)n2C)no1	inactive
C=CCOc1c2ccc(C(=O)N(CC)c3ccc(OC)cc3)cc2nn1C	inactive
COc1ccc(CCNS(=O)(=O)c2cccc3cccnc23)cc1OC	inactive
CNC(=O)CN1C(=O)NC(c2ccccc2)(c2ccccc2)C1=O	inactive
CCOc1ccc(CCNC(=O)CN2C(=O)NC3(CCc4ccccc43)C2=O)cc1OCC (stereo not given)	inactive
C/C=C\C=C\C(=O)N1CC2(CC(c3cccc(NC(=O)/C(C)=C\C)c3)=NO2)C[C@H]1C(N)=O (stereo not given in full)	inactive
COc1ccc(/C=N/Nc2nc3ccccc3o2)cc1OC	inactive
Cc1ccc(NC(=S)N2CCN(c3ncccn3)CC2)cc1C	inactive
Cc1ccc(C(=O)NN(CCC#N)C2=NS(=O)(=O)c3ccccc32)cc1	inactive
O=C(NN=Cc1ccccc1O)NN=Cc1ccccc1O	5.8 µM (active)
O=C(c1ccc(F)cc1)n1cc(C(=S)N2CCOCC2)c2ccccc21	11.6 µM (active)
COc1ccc(CCc2nc(-c3cccs3)no2)cc1	inactive
Cc1ccccc1N1CCN(C2CCCN(C(=O)c3cn4c(C)cccc4n3)C2)CC1 (stereo not given)	14.6 µM (active)
C/C=C/C=C/C(=O)O	inactive
Cc1ccc(C)c(S(=O)(=O)N2CCN(C(=O)Nc3ccccc3)CC2)c1	inactive
C=CCn1c2ccccc2c2nnc(SC(CC)C(=O)Nc3nc(C)c(C(=O)OCC)s3)nc21 (stereo not given)	8.2 µM (active)
Cc1cccc(OCCSc2nc3ccccc3n2CC(=O)N2CCCCC2)c1C	23.1 µM (active)
COCCNC(=O)c1ccc2c(c1)N=C(C)c1cc(C)ccc1S2	0.461 µM (active)
O=S(=O)(c1ccc2nc(NCc3ccccc3Cl)ccc2c1)N1CCCCC1	10.3 µM (active)
